The test has as its target T1, Methionyl-tRNA synthetase, putative (Leishmania donovani (strain BPK282A1)) (UniProt E9BF75).
T1 sequence (whole entry): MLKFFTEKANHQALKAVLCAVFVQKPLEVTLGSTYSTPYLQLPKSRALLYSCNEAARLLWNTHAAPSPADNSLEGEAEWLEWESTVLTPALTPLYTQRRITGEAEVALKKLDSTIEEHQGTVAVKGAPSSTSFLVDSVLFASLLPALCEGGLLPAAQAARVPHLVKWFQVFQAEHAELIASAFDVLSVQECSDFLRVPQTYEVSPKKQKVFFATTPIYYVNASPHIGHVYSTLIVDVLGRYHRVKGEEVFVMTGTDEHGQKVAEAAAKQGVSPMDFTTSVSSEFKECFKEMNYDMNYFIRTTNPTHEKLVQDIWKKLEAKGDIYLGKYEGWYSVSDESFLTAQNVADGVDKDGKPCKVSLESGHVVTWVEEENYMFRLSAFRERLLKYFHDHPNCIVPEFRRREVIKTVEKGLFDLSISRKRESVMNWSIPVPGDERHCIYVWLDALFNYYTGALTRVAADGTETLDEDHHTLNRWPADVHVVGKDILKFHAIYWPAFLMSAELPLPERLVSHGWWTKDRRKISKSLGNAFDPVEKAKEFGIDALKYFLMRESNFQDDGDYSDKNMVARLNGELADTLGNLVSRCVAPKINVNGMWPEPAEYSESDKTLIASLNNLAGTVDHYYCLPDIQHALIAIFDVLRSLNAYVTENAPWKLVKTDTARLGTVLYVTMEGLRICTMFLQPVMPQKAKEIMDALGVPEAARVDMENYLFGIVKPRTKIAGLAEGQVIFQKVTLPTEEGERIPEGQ
Kind of test: Leishmania donovani Methionine tRNA synthetase (LdMetRS):v7. Dose response assay. Format: functional. The arrangement: conc 80 nM, time 150 minutes.

In turn, `NC(=O)C1CCN(c2cncc(-n3cccn3)n2)CC1` gave a PXC50 (MAX_EFFECT 1.936619718) of under 4 and a PXC50 (MAX_EFFECT 4.750593824) of under 4.
As to `CC(C)C[C@H](N)C(=O)Nc1cccnc1Oc1ccc(Cl)cc1`, the PXC50 was under 4 (MAX_EFFECT 2.186878728) and under 4 (MAX_EFFECT 7.568807339).
`FC(F)(F)c1nc(N2CCCC2)nc2c1CCCCC2` had a PXC50 (MAX_EFFECT 2.290076336) of under 4 and a PXC50 (MAX_EFFECT 5.793450882) of under 4.
Take `CC(=O)N[C@H](COc1cccc(F)c1Oc1ccc(Cl)cc1)CC(C)C`: the PXC50 was under 4 (MAX_EFFECT 3.105590062) and under 4 (MAX_EFFECT 4.051172708).
As to `COCc1nc(N(C)CC(=O)N(C)C)c2c(-c3ccccc3)csc2n1`, the PXC50 reads like this: (MAX_EFFECT 3.778337531) under 4; (MAX_EFFECT 3.816793893) under 4.
As to `Cc1nc(N(C)C)c2c3c(sc2n1)CCCC3`, the PXC50 by setting is: (MAX_EFFECT 4.166666667) under 4; (MAX_EFFECT 4.385964912) under 4.
With `CCc1nc(NCc2ccccn2)c2cc(CC)sc2n1`, the PXC50 is under 4 (MAX_EFFECT 4.176904177) and under 4 (MAX_EFFECT 4.522613065).
For `CCOCCCNc1nc(-c2ccc(C)cc2)cc(C(F)(F)F)n1`, the PXC50 reads like this: (MAX_EFFECT 5.102040816) under 4; (MAX_EFFECT 5.808080808) under 4.
With `COc1cccc(-c2cc(C(F)(F)F)nc(N(C)C)n2)c1`, the PXC50 by setting is: (MAX_EFFECT 5.18134715) under 4; (MAX_EFFECT 6.914893617) under 4.
Consider `O=C(O)C1CCCN1c1nc(C2CC2)cc(C(F)(F)F)n1` (stereo not drawn), for which the PXC50 is, setting by setting: (MAX_EFFECT 5.221932115) under 4; (MAX_EFFECT 7.049608355) under 4.
As for `CC(=O)NCc1nnc2n1CCN(c1nc(C)nc3sccc13)CC2`, the PXC50 is under 4 (MAX_EFFECT 6.527415144) and under 4 (MAX_EFFECT 9.921671018).
Regarding `Cc1cc(C(F)(F)F)nc(NCCc2ccccc2)n1`, the PXC50 is under 4 (MAX_EFFECT 6.557377049) and under 4 (MAX_EFFECT 10.16042781).
For `CC(C)(C)c1nc(NCCO)c2c3c(sc2n1)CCCC3`, the PXC50 by setting is: (MAX_EFFECT 6.632653061) under 4; (MAX_EFFECT 7.323232323) under 4.
Regarding `CNC(=O)CN(C)c1nc(-c2cccs2)nc2sc(C)c(C)c12`, the PXC50 is, setting by setting: (MAX_EFFECT 6.801007557) under 4; (MAX_EFFECT 6.870229008) under 4.
For the molecule `Cc1nn(C)cc1-c1cc(C(F)(F)F)nc(NC2CCCCC2)n1`, the PXC50 was under 4 (MAX_EFFECT 7.049608355) and under 4 (MAX_EFFECT 12.01044386).
In turn, `CCOc1ccc(CN(C)Cc2nc(N)c3c(C)c(C)sc3n2)cc1` came in with a PXC50 (MAX_EFFECT 7.466666667) of under 4 and a PXC50 (MAX_EFFECT 8.994708995) of under 4.
`FC1(F)CCN(c2ccccc2)CC12CCN(c1ncccn1)C2` (stereo not drawn): the PXC50 runs as follows: (MAX_EFFECT 8.920187793) under 4; (MAX_EFFECT 12.40740741) under 4.
`N[C@H](COc1cccc(F)c1Oc1ccc(Cl)cc1)C1CCOCC1`: the PXC50 by setting is: (MAX_EFFECT 9.316770186) under 4; (MAX_EFFECT 10.44776119) under 4.
`Cc1nccn1CCCn1cncc1-c1ccc2c(c1)CCCN2C`: the PXC50 was under 4 (MAX_EFFECT 9.523809524) and under 4 (MAX_EFFECT 19.43925234).
With `Cc1nc(NCc2noc(C3CCCO3)n2)c2ccsc2n1` (stereo not drawn), the PXC50 by setting is: (MAX_EFFECT 9.660574413) under 4; (MAX_EFFECT 12.53263708) under 4.
Take `Cc1ccc(-c2cc(C(F)(F)F)nc(N3CCOCC3)n2)s1`: the PXC50 is under 4 (MAX_EFFECT 10.18276762) and under 4 (MAX_EFFECT 14.09921671).
For `CCOC(=O)N1CCN(c2nc(-n3nc(C)cc3C)nc3sc4c(c23)CCCC4)CC1`, the PXC50 is, setting by setting: (MAX_EFFECT 10.41666667) under 4; (MAX_EFFECT 12.71929825) under 4.
Consider `O=C(c1c[nH]cn1)N1CCC(F)(F)C2(CCN(c3ccccn3)C2)C1` (stereo not drawn), for which the PXC50 is, setting by setting: (MAX_EFFECT 10.79812207) under 4; (MAX_EFFECT 12.40740741) under 4.
Take `CS(=O)(=O)N1CCN(CC2OB(O)c3ccccc32)CC1` (stereo not drawn): the PXC50 by setting is: (MAX_EFFECT 11.13207547) under 4; (MAX_EFFECT 15.06849315) under 4.
For the molecule `CCOCCN(CCOCC)c1nc(C)nc2sccc12`, the PXC50 is under 4 (MAX_EFFECT 12.27154047) and under 4 (MAX_EFFECT 15.66579634).
Take `COCCN(Cc1sccc1C)c1nc(C)nc2sccc12`: the PXC50 is, setting by setting: (MAX_EFFECT 12.79373368) under 4; (MAX_EFFECT 17.23237598) under 4.
Consider `Cc1nc(N(Cc2ccncc2)CC2CCCO2)c2ccsc2n1` (stereo not drawn), for which the PXC50 (MAX_EFFECT 13.31592689) was under 4 and the PXC50 (MAX_EFFECT 17.75456919) is under 4.
On to `Nc1noc2ccc(-c3cnc4ccc(NC5CCOCC5)nn34)cc12`, for which the PXC50 (MAX_EFFECT 17.30279898) was under 4 and the PXC50 (MAX_EFFECT 20.1754386) is under 4.
On to `CC[C@H](C)[C@H](Nc1nc(C)nc2sc3c(c12)CCCC3)C(=O)O`, for which the PXC50 runs as follows: (MAX_EFFECT 21.80851064) under 4; (MAX_EFFECT 23.31606218) under 4.
For `Cc1nc(N2CCN(c3ccccn3)CC2)c2c3c(sc2n1)CCCC3`, the PXC50 runs as follows: (MAX_EFFECT 22.61306533) under 4; (MAX_EFFECT 22.85012285) under 4.
`O=C(NC1CCCC1)c1ccc2ccc(N3CCCCC3)n2c1` had a PXC50 (MAX_EFFECT 36.52968037) of under 4 and a PXC50 (MAX_EFFECT 39.81132075) of under 4.
In turn, `COc1ccccc1C1(CNc2nnc(C)c(C)c2C#N)CCOCC1` registered a PXC50 (MAX_EFFECT 9.85915493) of under 4 and a PXC50 (MAX_EFFECT 18.33333333) of under 4.
In the case of `COCCN(CC1CC1)c1nc(CCN)nc2sc(C)c(C)c12`, the PXC50 was under 4 (MAX_EFFECT 32.65306122) and under 4 (MAX_EFFECT 36.11111111).
With `Nc1noc2ccc(-c3cnc4ccc(N5CCCCC5)nn34)cc12`, the PXC50 runs as follows: (BOTTOM 2.074435444, HILLSLOPE 0.92774459, MAX_EFFECT 58.33333333, TOP 100.0) 4.06; (BOTTOM -0.552717408, HILLSLOPE 0.869319648, MAX_EFFECT 51.90839695, TOP 100.0) 4.01.

(Values after ChEMBL document CHEMBL3988442, “University of Dundee, Small-Polar-MMV Screening Library” (2021).)
